Compounds with a hit are over-represented: about 0.81% of the library has one in this group of screens.
Cardiac RTF inh = cardiac RTF calcium desensitization; P19429+P45379; IANBD-labeled cardiac RTF, Ca2+ fluorescence; inhibition, % at 7.15 µM; hit rate 0.12% among 340,000; AID 493244;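 active means inhibition above the mean inhibition of all tested compounds plus 3 SD, cut at about 17% in these data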;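 further: assay run at fixed EC70 calcium of 1.6 mM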
C-LANA FP = KSHV C-LANA DNA binding inhibition | MBP-C-LANA/FAM-LBS DNA binding, fluorescence polarization | inhibition, % at 9 µM | hit rate 0.078% among 340,000 | AID 504423;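 active means highest replicate inhibition at or above 60% at 9 µM, even if other replicates fall short; inactive means all replicates below 60% inhibition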;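 further: 0% = neutral control wells and 100% = 4 µM acridine orange control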
cardiac RTF act = cardiac RTF calcium sensitization. AID 493008. IANBD-labeled TnC RTF fluorescence at EC20 calcium; 0% EC20 calcium, 100% full calcium. P19429+P45379. activation, % at 7.2 µM. hit rate 0.24% among 340,000;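 active means activation above the mean over all tested compounds plus 3 SD, cut at about 30% in these data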;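 further: rise in fluorescence read as greater calcium sensitivity of cardiac thin filaments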
Keap1 Nrf2 FP = inhibitors of human Keap1-Nrf2 protein-protein interaction; Keap1 Kelch-Nrf2 peptide fluorescence polarization, 1536-well; hit rate 0.15% among 340,000; inhibition, % at 9.4 µM; in the data active means inhibition above about 12%;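 further: human Keap1 Kelch domain with fluorescein labeled Nrf2 9mer peptide probe; 0% = neutral control wells and 100% = peptide positive control; higher means more block of Keap1 binding to Nrf2 peptide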
Target sequence (Q14145 whole entry, looked up, the tested form may be a part): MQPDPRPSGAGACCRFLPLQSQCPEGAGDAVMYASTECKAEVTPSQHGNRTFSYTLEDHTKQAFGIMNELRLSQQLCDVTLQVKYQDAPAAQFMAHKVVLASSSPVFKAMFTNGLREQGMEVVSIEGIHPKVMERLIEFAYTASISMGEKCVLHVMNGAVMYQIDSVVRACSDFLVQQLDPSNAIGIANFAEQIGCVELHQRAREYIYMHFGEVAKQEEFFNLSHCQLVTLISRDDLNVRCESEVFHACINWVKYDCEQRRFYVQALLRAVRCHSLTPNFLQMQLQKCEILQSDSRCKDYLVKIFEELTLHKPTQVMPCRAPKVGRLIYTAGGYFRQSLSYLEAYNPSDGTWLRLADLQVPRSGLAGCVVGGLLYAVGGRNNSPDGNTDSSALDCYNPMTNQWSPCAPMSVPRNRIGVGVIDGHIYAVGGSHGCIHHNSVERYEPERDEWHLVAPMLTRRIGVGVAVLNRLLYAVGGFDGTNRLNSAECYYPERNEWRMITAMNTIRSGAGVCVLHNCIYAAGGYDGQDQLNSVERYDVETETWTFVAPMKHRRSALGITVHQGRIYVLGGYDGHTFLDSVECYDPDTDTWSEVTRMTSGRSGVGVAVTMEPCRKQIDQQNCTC
IDE inh = cellular human IDE inhibition; P14735; HEK cells, FAbetaB cleavage, fluorescence polarization; inhibition, % at 5.59 µM; hit rate 0.41% among 320,000;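 active means percent inhibition above the average of all tested compounds plus 3 SD, set per screening campaign, cut at about 16% in these data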;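 further: IDE supplied by intact live HEK cells; FP after avidin binding of uncleaved biotin substrate so inhibition keeps polarization high; 0% = DMSO wells and 100% = 60 µM reference IDE inhibitor Ii1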
IDE cell activ = IDE (human) activation, cell-based | hit rate 0.073% among 340,000 | P14735 | HEK cells, FAbeta-B cleavage, fluorescence polarization; 0% vehicle, 100% cell-free pure enzyme wells | AID 493087 | activation, % at 5.96 µM;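 active means activation above the mean of all tested compounds plus 3 SD, set per screening campaign, cut at about 17% in these data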
* = called active by the depositor; i = inactive; . = no result shown; + = active, no number.

SMILES | Cardiac RTF inh | C-LANA FP | cardiac RTF act | Keap1 Nrf2 FP | IDE inh | IDE cell activ
O=c1c2c([N+](=O)[O-])cc([N+](=O)[O-])cc2sn1-c1ccc(Br)cc1 | 3.4 | 1.0 | 8.8 | -8.9 | 95.6* | -52.7
CN(CC(=O)Nc1ccc(OC(F)(F)F)cc1)C(=O)c1ccccc1SCC(=O)N1CCCC1 | -6.8 | 0.4 | -2.9 | 1.1 | . | -4.0
CCOC(=O)c1sc2ncn(/N=C/c3ccc(O)c(OC)c3)c(=O)c2c1C | 6.8 | 1.4 | 10.2 | -2.8 | 0.1 | -3.2
CCOc1ncnc2c1[nH]c1ccccc12 | -1.2 | -1.0 | 2.8 | -4.3 | 18.3* | -12.3
COc1cc(/C=C2/SC(=Nc3ccc(O)cc3)NC2=O)cc(OC)c1O | -4.9 | -1.9 | 7.5 | -3.9 | 57.8* | -113.1
Oc1[nH]c2ccccc2c1N=Nc1ccccc1Cl | -89.3 | -2.9 | 64.8* | 1.4 | . | -4.5
Cc1cc(NC(=O)COC(=O)c2nccnc2N)n(-c2ccccc2)n1 | 0.5 | 2.4 | 12.9 | -4.9 | 4.5 | -1.2
S=C(NCc1ccccc1)Nc1ccncc1 | -6.9 | -0.2 | -5.7 | -1.4 | 2.7 | -0.7
O=C1CC(=O)N(Cc2ccco2)C(=S)N1 | -7.5 | 71.1* | -1.7 | 3.4 | 7.2 | -8.4
CC1CN(S(=O)(=O)c2ccc(C(=O)Nc3nccs3)cc2)CC(C)O1 (stereo not drawn) | -3.2 | -1.3 | -0.7 | 2.4 | 3.3 | 5.1
O=C(O)c1cccc2c1C(=O)c1ccc(N3CCCC3)cc1S2(=O)=O | -41.9 | 8.5 | 35.8* | -32.1 | 2.8 | -7.0
COc1cccc(/C=C2\SC(=S)N(C(C(=O)O)c3ccccc3)C2=O)c1OC (stereo not drawn) | 4.7 | -0.2 | -1.7 | -1.0 | -3.6 | 3.7
Cc1ccc2[nH]cc(/C=C/c3cc[n+](C)cc3)c2c1 | -242.9 | -21.3 | 230.3* | -167.4 | . | -15.3
Cc1cccc(C(=O)N/C(=C\c2ccc(C)o2)C(=O)O)c1 | -7.3 | 0.3 | 2.1 | -3.2 | 1.3 | 8.5
C#CCOCCOCCOCCNc1nc(N2CCN(C(=O)CCCCCCCCCCNC(=O)[C@H]([C@@H](C)CC)n3cc(CCCCCN)nn3)CC2)nc(N2CCN(C(=O)CCCCCCCCCCNC(=O)[C@H]([C@@H](C)CC)n3cc(CCCCN=C(N)N)nn3)CC2)n1 | 2.3 | -2.9 | 6.2 | -10.0 | -4.9 | 51.1*
O=C1CCN2C=Nc3cccc4ccc1c2c34 | i | 151.9* | 703.0* | 140.4* | -20.8 | 41.1*
Cc1nn(C)c(C)c1N1C(=O)c2cccc3c(N)ccc(c23)C1=O | i | 183.4* | + | 116.4* | 7.3 | 12.1
Cc1[nH]c(=O)[nH]c1C(=O)CCCCC(=O)O | -7.0 | 2.6 | 3.6 | -3.1 | -17.4 | 38.6*
CCN1/C(=C/C(C)=C/c2sc3ccccc3[n+]2CC)Sc2ccccc21 | 1.6 | -27.3 | -2.0 | -25.6 | 12.3 | -14.5
COC(=O)c1cc(NC(=O)c2ccccc2)c(=O)oc1/C=C/Nc1ccc(Oc2ccccc2)cc1 | -253.7 | 9.5 | 112.9* | -190.3 | . | -29.1
CCOC(=O)C1CCCN(C(=S)NC(=O)c2cc(Br)ccc2Cl)C1 (stereo not drawn) | 2.9 | -1.4 | 0.5 | 5.0 | . | 1.9
COC(=O)Cn1c(=O)c(=O)n(CC(=O)OC)c2ccccc21 | 4.3 | 0.6 | 2.5 | 3.4 | -1.8 | 2.0
CC(OC(=O)c1c2c(nc3ccccc13)/C(=C\c1ccc3c(c1)OCO3)CCC2)C(=O)Nc1ccc(S(N)(=O)=O)cc1 (stereo not drawn) | i | 9.5 | 114.9* | -3.2 | . | 26.4*
CCN(CC)c1ccc(N=Cc2ccc(N(CC)CC)cc2O)cc1 | -19.8 | 0.8 | 15.0 | 6.1 | 4.3 | -11.3
NC(=O)COC(=O)c1cccc(NS(=O)(=O)/C=C/c2ccccc2)c1 | -7.7 | 0.2 | -1.2 | 1.6 | -2.8 | 0.9
SMILES | Cardiac RTF inh | C-LANA FP | cardiac RTF act | Keap1 Nrf2 FP | IDE inh | IDE cell activ
CCCCCCCCOc1ccc(C2OC34CCCCC3C(C#N)(C#N)C2(C#N)C(=N)O4)cc1 (stereo not drawn) | -39.6 | 56.3 | 21.7 | 27.6* | -2.9 | 2.7
Cc1noc(C)c1-c1nc(CSc2ccccc2)no1 | -2.6 | 90.5* | 0.5 | -2.3 | -3.1 | 1.1
O=C(NCc1cccc(F)c1)c1cccc2c1C(=O)c1ccc(N3CCC(Cc4ccccc4)CC3)cc1S2(=O)=O | -220.8 | 16.6 | 177.8* | 6.4 | 4.3 | -1.8
CCC(/C=C1\Oc2ccc(OC)cc2N1C)=C\c1sc2ccccc2[n+]1CCCS(=O)(=O)[O-] | -11.0 | 0.9 | 76.8* | -1.7 | . | -10.1
O=C(/C=C/Nc1ccc(S(=O)(=O)Nc2ncccn2)cc1)c1ccc(Cl)c(Cl)c1 | 4.0 | 20.2 | 3.0 | 15.5* | 8.6 | -0.1
CC(=NNC(=O)CCC(=O)Nc1ccccc1Cl)c1ccco1 | 3.3 | -0.2 | 4.3 | 0.9 | -1.6 | 3.9
CCC(C)[C@H](NS(=O)(=O)c1ccc(C)cc1)C(=O)N1CCC(C(=O)N2CCC(C(N)=O)CC2)CC1 (stereo partly drawn) | -4.1 | 2.2 | 2.7 | 5.0 | -1.9 | 4.0
CCNC(=S)NNC(=O)c1cc(C2CC2)nc2ccccc12 | -6.9 | 0.6 | -1.1 | -4.4 | 0.1 | -4.2
O=c1ccc2cc3c([nH]c4ccc(Br)cc43)oc-2c1O | 24.0* | 9.5 | -31.5 | 55.4* | 9.6 | -21.6
O=C(c1ccc2[nH]c(=O)c(=O)[nH]c2c1)N1CCN(Cc2ccccc2)CC1 | 0.6 | -1.0 | 0.8 | 1.4 | -5.1 | 3.4
COc1cccc(/C=C2\Oc3cc(OCC(=O)N4CCCC4)ccc3C2=O)c1OC | -3.4 | -0.4 | -6.9 | -2.7 | 2.9 | 2.2
CCN(CC)C(=O)CSc1nc2ccccc2c(=O)n1-c1cccc(OC)c1 | -0.5 | 0.3 | -3.2 | -2.0 | -2.5 | 0.2
COc1cc(C2Nc3cccc4cccc(c34)N2)cc(OC)c1O | 1.9 | -2.4 | -2.5 | -2.5 | -5.8 | 28.0*
N/C(=N\OC(=O)CSc1ccccc1)c1ccc([N+](=O)[O-])cc1 | -6.4 | 3.5 | -4.9 | 2.0 | 3.0 | 2.2
O=c1c2[nH]c3ccccc3c2ncn1CCC1=CCCCC1 | -6.0 | 0.8 | 0.5 | -0.3 | -4.6 | 0.9
O=C(Nc1cccc(S(=O)(=O)N2CCCCC2)c1)c1ccc(S(=O)(=O)C(F)F)cc1 | -3.7 | 1.1 | -0.3 | 1.4 | 2.2 | 4.5
CCCN1C(=O)/C(=C\C=C2\N(CC)c3ccccc3C2(C)C)SC1=S | -110.0 | -0.9 | 90.0* | -0.5 | . | -72.8
Nc1ccc(Cn2ccc3c4c(N)nc(N)nc4ccc32)cc1 | 5.3 | -2.0 | -2.0 | -1.1 | . | 5.2
COc1cc(N2CCCC2)c(OC)cc1/C=C(/C#N)c1ccc(Br)cc1 | -14.6 | 8.0 | 30.3* | 0.1 | 4.8 | -7.2
S=c1[nH]nc(-c2cc(-c3ccccc3)n[nH]2)n1/N=C/C=C/c1ccco1 | . | . | . | . | 8.2 | .
